High-throughput results from PubChem BioAssay.
Only some compounds are listed: those with a hit (about 0.89% of all), similar ones and a draw of the others.
RPL19A-GFP yeast – yeast TOR pathway RPL19A-GFP modulation. S. cerevisiae RPL19A-GFP strain, flow cytometry, 3 h; hits give low values. AID 2025. hit rate 0.3% among 330,000. percent response vs DMSO, % at 10 µM;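 active means percent response vs DMSO below 50%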;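 further: median channel GFP fluorescence of the barcoded RPL19A-GFP strain; lower means less RPL19A-GFP as with rapamycin TOR inhibition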
CIT2 TOR yeast – yeast TOR pathway CIT2-GFP modulation | S. cerevisiae CIT2-GFP strain, flow cytometry, 3 h; 100 means same as DMSO wells | GFP response vs DMSO, % at 10 µM | hit rate 0.065% among 320,000 | AID 2029;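 active means GFP response relative to DMSO above a set limit, near the screen mean plus 3 SD, cut at about 150% in these data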;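 further: ratio of well median GFP fluorescence to mean of DMSO wells on the plate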
AGP1 TOR yeast – yeast TOR pathway AGP1-GFP modulation | S. cerevisiae AGP1-GFP multiplex flow cytometry, 3 h; GFP as percent of DMSO wells | GFP response vs DMSO, % at 10 µM | hit rate 0.02% among 320,000 | AID 2066;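 active means GFP response relative to DMSO above a set limit, near screen average plus 3 SD, cut at about 150% in these data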;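 further: median GFP channel fluorescence of the gated AGP1 strain per well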
LAP4-GFP MLPCN – yeast TOR pathway LAP4-GFP modulation | GFP response vs DMSO, % at 10 µM | S. cerevisiae LAP4-GFP multiplex, flow cytometry GFP, 3 h; median GFP as percent of DMSO wells | hit rate 0.34% among 320,000 | AID 2023;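 active means GFP response vs DMSO above a set limit, about the screen mean plus 3 SD, cut at about 150% in these data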
MEP2-GFP yeast – modulators of TOR pathway MEP2-GFP in S. cerevisiae | GFP response vs DMSO, % at 10 µM | hit rate 0.51% among 330,000 | AID 2016 | S. cerevisiae MEP2-GFP strain, flow cytometry GFP, 3 h; 100% = DMSO control level;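 active means GFP response versus DMSO above a set limit, roughly screen mean plus 3 SD, cut at about 180% in these data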;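 further: median GFP fluorescence of the barcode-gated MEP2-GFP cells per well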
LAP4-GFP pick2 – second confirmation of modulators of TOR reporter LAP4-GFP in yeast | GFP response vs DMSO, % at 10 µM | S. cerevisiae LAP4-GFP strain, flow cytometry GFP, 3 h | shares compounds with LAP4-GFP MLPCN | hit rate 20% among 590;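 active means GFP signal as percent of the solvent control above about 150%, meaning raised reporter expression, limit read from the data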
MEP2-GFP pick2 – reconfirmed MEP2-GFP TOR pathway modulator in yeast; AID 2622; shares compounds with LAP4-GFP MLPCN; S. cerevisiae MEP2-GFP strain, flow cytometry GFP, 3 h; GFP response vs DMSO, % at 10 µM; hit rate 10% among 590;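 active means GFP signal above 150% of the solvent control wells, that is a rise of more than half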;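 further: median channel GFP fluorescence of all gated yeast cells per well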
RPL19A-GFP pick2 – reconfirmed modulator of RPL19A-GFP TOR reporter in yeast; AID 2623; shares compounds with LAP4-GFP MLPCN; S. cerevisiae RPL19A-GFP strain, flow cytometry GFP, 3 h; hits give low values; 100% means same as DMSO wells; GFP response vs DMSO, % at 10 µM; hit rate 3% among 590;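 active means under 65% GFP response relative to DMSO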;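 further: median GFP channel fluorescence per well over the all cells gate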
CIT2 GFP CP2 – second confirmation of modulators of TOR reporter CIT2-GFP in yeast | shares compounds with LAP4-GFP MLPCN | S. cerevisiae CIT2-GFP strain, flow cytometry GFP, 3 h; DMSO control wells read 100% | GFP response vs DMSO, % at 10 µM | hit rate 8% among 590 | AID 2624;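 active means GFP response vs DMSO above about 150%, limit read from the data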;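 further: median green fluorescence per well over all gated yeast cells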
AGP1 GFP CP2 – second confirmation of modulators of TOR reporter AGP1-GFP in yeast | shares compounds with LAP4-GFP MLPCN | S. cerevisiae AGP1-GFP strain, flow cytometry GFP, 3 h | percent response vs DMSO, % at 10 µM | 590 tested, under 10 active | AID 2643;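 active means over 150 percent of DMSO response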;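 further: median GFP channel fluorescence over all cells without mother daughter split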
s288c autofluor – compound is autofluorescent in yeast s288c cells | shares compounds with LAP4-GFP MLPCN | S. cerevisiae s288c, 520 nm autofluorescence, flow cytometry, 3 h; hits give high values; zero means same as solvent-only cells | fluorescence change (kMESF span) at 33 µM | 610 tested, under 10 active | AID 2757;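 active means fluorescence span over the dose series, or activity score, above about 33, limit read from the data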
Yeast autofl DR – yeast s288c autofluorescence artifact in dose response; fluorescence change (span) at 33 µM; S. cerevisiae s288c parental, compound autofluorescence, flow cytometry, 3 h; shares compounds with LAP4-GFP MLPCN; 110 tested, under 10 active;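 active means fluorescence change span, or the activity score built from it, above 25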
TORC1 bypass – stops wildtype yeast growth while TORC1 bypass cells still grow; 120 tested, under 10 active; S. cerevisiae BY4741 spot growth rating, 48-72 h; hits give low values; AID 504456; shares compounds with LAP4-GFP MLPCN; growth rating (0-3) at 30 µM;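 active means growth rating at most 1 for wild type yeast while the TORC1 bypass strain still grows fully, rated 3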
Large screens that a line does not name were inactive (follow-up assays come after a bar, where shown).

O=C(c1cc2ccccc2oc1=O)N1CCCC1	none
CC(C)(C=O)C1=CC(=O)c2ccccc2C1=O	LAP4-GFP MLPCN 193.0 | LAP4-GFP pick2 inactive | MEP2-GFP pick2 inactive | RPL19A-GFP pick2 inactive | CIT2 GFP CP2 inactive | AGP1 GFP CP2 inactive
CC(=O)NC1(C(F)(F)F)C(=O)Nc2c1c(=O)[nH]c(=O)n2-c1ccccc1 (stereo not given)	none
O=C(c1ccc([N+](=O)[O-])o1)N1CCN(c2nc3c(F)cc(F)cc3s2)CC1	LAP4-GFP MLPCN 167.4 | s288c autofluor inactive
CCCCS(=O)(=O)/C=C\C=C/S(=O)(=O)CCCC	LAP4-GFP MLPCN 173 | LAP4-GFP pick2 214 | MEP2-GFP pick2 inactive | RPL19A-GFP pick2 inactive | CIT2 GFP CP2 inactive | AGP1 GFP CP2 inactive | s288c autofluor inactive
CCCCC(=O)NNC(=S)NC(=O)c1ccc(C)cc1	LAP4-GFP MLPCN 193 | s288c autofluor inactive | Yeast autofl DR inactive | TORC1 bypass inactive
CCCOc1ccc(C(=O)NNC(=S)NC(=O)c2ccccc2)cc1	LAP4-GFP MLPCN 152 | s288c autofluor inactive
O=C(OCC(=O)N1CCN(C(=O)c2ccco2)CC1)c1cc(-c2ccccc2)nc2ccccc12	LAP4-GFP MLPCN 163, MEP2-GFP yeast 203 | LAP4-GFP pick2 inactive | MEP2-GFP pick2 215 | RPL19A-GFP pick2 inactive | CIT2 GFP CP2 inactive | AGP1 GFP CP2 inactive | s288c autofluor inactive
Oc1c(Br)cc(Br)cc1C=Nc1cccnc1	none | LAP4-GFP pick2 inactive | MEP2-GFP pick2 inactive | RPL19A-GFP pick2 inactive | CIT2 GFP CP2 inactive | AGP1 GFP CP2 inactive
CC(C)(C)NC(=O)C1CCN(S(=O)(=O)c2cccc3nsnc23)CC1	none
O=C(NCCc1ccccc1)c1ccc2nc(-c3ccco3)c(-c3ccco3)nc2c1	none
O=C(CNc1cc(S(=O)(=O)N2CCOCC2)ccc1N1CCOCC1)Nc1cccc(C(F)(F)F)c1	none
COC(=O)c1ccc(/C=C(\C#N)c2nc3ccccc3s2)cc1	none
Cc1ccccc1C(=O)NNC(=S)NC(=O)COc1ccccc1	none
COc1ccc([C@@H]2CC=C(C(=O)O)CN2S(=O)(=O)c2ccc(Cl)cc2)cc1	none
CCn1c(CSc2n[nH]c(N)n2)nc2cc(C(=O)O)ccc21	MEP2-GFP yeast 178 | LAP4-GFP pick2 inactive | MEP2-GFP pick2 inactive | RPL19A-GFP pick2 inactive | CIT2 GFP CP2 inactive | AGP1 GFP CP2 inactive
COc1ccc(/C=N/NC(=O)C(C)n2cnc3ccccc3c2=O)cc1OC (stereo not given)	none
CC(C)CCN1C(=O)c2ccc(C(=O)NCc3ccccn3)cc2C1=O	LAP4-GFP MLPCN 164 | LAP4-GFP pick2 inactive | MEP2-GFP pick2 inactive | RPL19A-GFP pick2 inactive | CIT2 GFP CP2 inactive | AGP1 GFP CP2 inactive
CCOC(=O)C1=C(COC(=O)CNC(=O)c2ccc(C)cc2)NC(=O)NC1C (stereo not given)	none | LAP4-GFP pick2 inactive | MEP2-GFP pick2 inactive | RPL19A-GFP pick2 inactive | CIT2 GFP CP2 inactive | AGP1 GFP CP2 inactive
CCOC(=O)CN1C(=O)CSc2ccc(S(=O)(=O)N3CCCC3)cc21	none
O=C(CNC(=O)c1ccccc1)OCC(=O)c1ccc(Cl)s1	LAP4-GFP MLPCN 189.8 | LAP4-GFP pick2 inactive | MEP2-GFP pick2 inactive | RPL19A-GFP pick2 inactive | CIT2 GFP CP2 inactive | AGP1 GFP CP2 inactive
Cc1ccc(N2C(=O)c3cccc4c([N+](=O)[O-])ccc(c34)C2=O)c2cccnc12	none
CCn1c(C)cc(O)c(C(=O)Nc2cccc(Cl)c2)c1=O	none
FC(F)C(F)(F)C1=CC(c2ccccc2)=NCCN1	none
COc1ccc(-c2nc(CN3CCC(C(=O)N4CCOCC4)CC3)c(C)o2)c(OC)c1	none
COc1ccccc1NC(=O)NC1CCCCCCC1	none
Cc1ccc(NC(=O)c2cc(N3C(=O)C=CC3=O)ccc2N2CCOCC2)cc1Cl	LAP4-GFP MLPCN 152.7 | LAP4-GFP pick2 162.3 | MEP2-GFP pick2 183.4 | RPL19A-GFP pick2 inactive | CIT2 GFP CP2 inactive | AGP1 GFP CP2 inactive | s288c autofluor inactive | Yeast autofl DR inactive | TORC1 bypass inactive
COc1ccc2c(c1)c(/C=C/c1cc[n+](C)cc1)cn2C	CIT2 TOR yeast 196.0, MEP2-GFP yeast 214.1 | s288c autofluor inactive
CC(=O)Nc1ccc(Nc2cc(C)nc3c(-c4ccc(Cl)cc4)cnn23)cc1	none
CCOc1cc(/C=C/c2ccc3cccc([N+](=O)[O-])c3n2)ccc1OCC(=O)N(C)C	none
CNc1nc(N)c([N+](=O)[O-])c(Nc2ccccc2OC)n1	none | Yeast autofl DR inactive | TORC1 bypass inactive
Cc1ccc(C(=O)NCC(=O)Nc2ccc(S(=O)(=O)Nc3cc(C)nc(C)n3)cc2)cc1	LAP4-GFP MLPCN 153 | LAP4-GFP pick2 inactive | MEP2-GFP pick2 inactive | RPL19A-GFP pick2 inactive | CIT2 GFP CP2 inactive | AGP1 GFP CP2 inactive
O=C(O)/C=C/C(=O)c1ccc2c(c1)CCc1ccccc1-2	LAP4-GFP MLPCN 226 | LAP4-GFP pick2 inactive | MEP2-GFP pick2 165 | RPL19A-GFP pick2 inactive | CIT2 GFP CP2 inactive | AGP1 GFP CP2 inactive | s288c autofluor inactive
Cc1ccc(S(=O)(=O)N2CCCCC2)cc1NC(=O)CSc1nnc(C2CC2)n1N	none
O=C(NCC(=O)N(c1cccnc1)C(C(=O)NCc1ccco1)c1ccccc1)c1ccco1 (stereo not given)	none (no result: LAP4-GFP MLPCN)
O=C(NNC(=O)c1sccc1-n1cccc1)c1ccccc1	none
CCOc1ccc(-c2nc(CS(=O)(=O)CC(=O)NCc3ccc(F)cc3)c(C)o2)cc1	LAP4-GFP MLPCN 181, MEP2-GFP yeast 177 | LAP4-GFP pick2 inactive | MEP2-GFP pick2 inactive | RPL19A-GFP pick2 inactive | CIT2 GFP CP2 inactive | AGP1 GFP CP2 inactive
